Compounds with a hit are over-represented: about 19% of the library has one in this group of screens.
HT1080 IDH1KD tx: qHTS for induction of synthetic lethality in tumor cells producing 2HG: qHTS for the HT-1080-IDH1KD cell line | HT-1080 IDH1 knockdown viability, ATP luminescence, 48 h | Potency, µM (top dose mostly 46.1 µM), inactives show top-dose activity, negative = toxicity, most hits filed as cytotoxic | 360,000 tested, 2% active | AID 686971, 2013;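 further: potency means the concentration at half of the fitted maximal effect; 0% = DMSO wells and -100% = cell-free medium wells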
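Viability of IDH1-knockdown HT-1080 fibrosarcoma cells was assessed by CellTiter-Glo after 48 h at 37 °C with titrated compound; concentration-effect curves were classified by fit quality and response size.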
DT40 TDP1 CPT: qHTS for Inhibitors of human tyrosyl-DNA phosphodiesterase 1 (TDP1): qHTS in cells in presence of CPT; chicken DT40 Tdp1-/-;hTDP1 cells + 20 nM CPT, ATP luminescence, 48 h; Potency, µM (doses to about 46.2 µM), for the others: at the highest dose activity change, negative = growth inhibition, most hits filed as inhibitors; 420,000 tested, 12% active; AID 686979, 2013; further: potency means the concentration at half of the fitted maximal effect; nearly all actives have a fitted effect of over 55% in size
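Chicken DT40 Tdp1-/- cells stably complemented with human TDP1 were seeded at 400 cells/well in medium containing 20 nM camptothecin, exposed to pin-transferred compounds, and grown at 37 °C for at least 48 hr. Viability was read as ATP luminescence.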
IL1B secr inh: qHTS for Inhibitors of Inflammasome Signaling: IL-1-beta AlphaLISA Primary Screen; THP-1 LPS/ATP IL-1B secretion, AlphaLISA, 16 h; stronger effect = lower value; activity change, % at 57.5 µM; 360,000 tested, 4.7% active; AID 743279, 2014; in the data active means activity change below about -50%; inconclusive means mostly about -30% to -49%
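THP-1 cells pretreated 1 hr with compounds (up to 57.5 uM final), then stimulated with LPS (250 ng/mL final) plus ATP (1.25 mM final); secreted IL-1B measured by AlphaLISA after 16 hr, decreased signal indicating inhibition.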
HT1080NT lethal: qHTS for induction of synthetic lethality in tumor cells producing 2HG: qHTS for the HT-1080-NT fibrosarcoma cell line; HT-1080-NT fibrosarcoma viability, CellTiter-Glo ATP luminescence, 48 h; Potency, µM (titrated, usually from 46.1 µM), for inactives: at the top dose activity, negative = less viability, actives largely listed as cytotoxic; 360,000 tested, 1.6% active;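 further: NT is the 2HG producing partner of a matched IDH1 knockdown line; potency means the concentration at half of the fitted maximal effect; 0% = DMSO-treated cells and -100% = media-only wells without cells; nearly all actives have a fitted effect of over 55% in size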
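A 48-hour cytotoxicity screen used HT-1080-NT cells plated 2 hours before compound delivery. ATP-based CellTiter-Glo luminescence measured viability, normalized to DMSO and no-cell controls.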
TDP1 cell noCPT: qHTS for Inhibitors of human tyrosyl-DNA phosphodiesterase 1 (TDP1): qHTS in cells in absence of CPT; Potency, µM (highest dose often 46.2 µM), without a hit: top-dose activity change, negative = growth inhibition, actives largely listed as inhibitors; DT40 Tdp1-/- hTDP1 cells, no CPT, ATP luminescence, 48 h; 420,000 tested, 15% active; further: potency means the concentration at half of the fitted maximal effect; nearly all actives have a fitted effect of over 55% in size
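Seeded 400 DT40-hTDP1 cells/well (vehicle DMSO, no 20 nM CPT); pinned compounds; ≥48 hr at 37 °C; CellTiter-Glo luminescence as viability measure.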
Numbers without * were called inactive; i = inactive; ? = inconclusive; . = no result given; [ ] = remark or other dose. Unless noted, the call rests on the fitted dose curve; in most records, active means well fitted curve in the direction sought with a large enough effect; inconclusive means small, poorly fitted or top-dose-only effect, or another doubt; inactive means no such curve, though single readings can be large; an effect the other way counts as inactive or inconclusive. Unless noted, on the % scale 0 is the no-effect control and ±100 the full control effect.

SMILES	HT1080 IDH1KD tx	DT40 TDP1 CPT	IL1B secr inh	HT1080NT lethal	TDP1 cell noCPT
CC(C)NC(NC(=O)/C=C/c1ccccc1)C(Cl)(Cl)Cl (stereo unspecified)	-21%	-3%	-10	-9%	?
CN(C)C(=O)c1cccc(-c2cnc3c(NC=O)cc(-c4ccccc4N(C)C)cn23)c1	?	23µM*	24	-23%	16µM*
Cc1nc2nc(C)c(CCC(=O)NC(C)c3ccc4c(c3)OCCO4)c(C)n2n1 (stereo unspecified)	12%	1%	13	22%	4%
Cc1cn2cc(CNC(=O)CN3Cc4ccccc4OC(c4ccccc4F)C3)nc2s1 (stereo unspecified)	.	-5%	.	.	?
COC(=O)c1ccc(NC(=O)c2cccc(N3C(=O)C4C5C=CC(C6CC56)C4C3=O)c2)cc1 (stereo unspecified)	-1%	8.2µM*	i	-2%	7.3µM*
CCOc1ccc2c(c1)C(NC(C)=O)C(=O)N2CCN1CCOCC1 (stereo unspecified)	20%	?	8	18%	15µM*
CCOc1ccc(N2C(=O)/C(=C/c3cc(OC)c(OC)c(OC)c3)N(CC(=O)OC)C2=S)cc1	-23%	?	-90*	-27%	18µM*
Cc1cccc2c1NC(=O)C21N2CCCC2C(C(=O)c2ccc3ccccc3c2)C12C(=O)Nc1ccccc12 (stereo unspecified)	-4%	?	-18	-10%	26µM*
CCn1nc(CC(C)C)cc1C(=O)N1CCCC(Nc2ccc(OC)cc2)C1 (stereo unspecified)	1%	?	14	1%	?
O=c1[nH]c(-c2cccnc2)nc2sc(-c3ccccc3)cc12	4.6µM*	0.52µM*	16	?	0.52µM*
Cc1cccc(NC(=O)c2cn(-c3ccccc3)nc2-c2ccccc2)c1C	.	?	.	.	21µM*
CSc1cccc(CNC(=O)C2CCC(=O)N(CCCN3CCCC3=O)C2)c1 (stereo unspecified)	2%	-6%	i	11%	14%
Cc1cccc(N(CC(=O)NC2CCCCC2)C(=O)Cn2nnc(-c3ccc(C)o3)n2)c1	-1%	?	7	-2%	?
COc1ccc(NC(=O)CN2C(=O)CSc3ccc(S(=O)(=O)N(C)C)cc32)cc1Cl	.	23µM*	.	.	?
Cc1cccc(CSc2ncc(CO)n2C)c1	-1%	-11%	-20	-7%	?
CC(C)NC(=O)C1CCN(c2ccc(S(=O)(=O)N3CCOCC3)cc2Cl)CC1	-7%	-7%	26	-3%	-46%
Cn1c(=O)n(C)c2cc(S(=O)(=O)Nc3ccccc3C(=O)O)ccc21	14%	0%	-8	15%	1%
Cc1[nH]c2ccccc2c1C(c1c[nH]c2ccccc12)c1c(C)[nH]c2ccccc12	.	?	.	.	16µM*
CC(C)CC(=O)NC(c1ccccc1)c1c(O)ccc2ccccc12 (stereo unspecified)	-16%	?	-80*	-9%	?
CC1(O)CC(C)(C)C(C#N)C(=O)N1 (stereo unspecified)	16%	-12%	-13	13%	1%
CCOc1cc(N2CCOCC2)c(OCC)cc1NC(=O)c1cccc(S(=O)(=O)N2CCOCC2)c1	?	-25%	7	13%	?
CCOC(=O)C(CC)n1cnc2c(nnn2-c2ccccc2)c1=O (stereo unspecified)	8%	-19%	28	10%	-9%
CCOc1ccccc1NC(=O)c1nn(C)c2c1CSc1ccccc1-2	.	?	.	.	18µM*
CCN1CCS/C1=C/C=C/C1=[N+](CC)CCS1	.	0.18µM*	10	.	0.15µM*
CCCNC(=O)c1c(O)c2cccc3c2n(c1=O)CCC3	4%	-2%	-3	-2%	7%
SMILES	HT1080 IDH1KD tx	DT40 TDP1 CPT	IL1B secr inh	HT1080NT lethal	TDP1 cell noCPT
CCCCCCCNC(=O)C1(CC2CC(c3cccc(Br)c3)=NO2)CCN(C(=O)C2(C)CC2)CC1 (stereo unspecified)	-16%	16µM*	-59*	-16%	16µM*
Cc1cccc(-c2nc(Nc3cccc(O)c3)c3ccccc3n2)c1	0%	?	0	-8%	?
COc1cccc(C(=O)COc2ccc(NC(=O)c3ccccc3)cc2)c1	-6%	?	-10	-6%	?
CCOC(=O)C1CCCN(C(=O)c2ccc(S(=O)(=O)Nc3ccccc3OC)cc2)C1 (stereo unspecified)	11%	?	2	0%	?
CCOC(=O)C(=Cc1cc(=O)c(OC)co1)C(=O)OCC	18µM*	1.3µM*	-97*	12µM*	0.73µM*
Cc1ccc(C(O)c2ncc(-c3ccc(F)cc3)[nH]2)cc1F (stereo unspecified)	-9%	?	8	-4%	?
O=C(c1ccc(CS(=O)c2cccc(Cl)c2)o1)N1CCOCC1 (stereo unspecified)	2%	-11%	9	0%	17%
CCOC(=O)c1ccc(NC(=O)Nc2nncs2)cc1	0.92µM*	0.018µM*	29	1.2µM*	0.0065µM*
Clc1ccc(C2=Nn3c(nnc3-c3cc(-c4ccccc4)n[nH]3)SC2)cc1	?	?	9	-5%	18µM*
COc1cccc(O)c1CN1CCC(C(=O)Nc2ccc(Oc3cccnc3)cc2)CC1	-29%	21µM*	5	-15%	13µM*
Brc1ccc(CNCCCSc2ncccn2)cc1	-13%	15µM*	-1	-13%	16µM*
Cc1cc(C)c(S(=O)(=O)NC2CC(C)(C)NC(C)(C)C2)cc1Br	-24%	?	-15	-13%	?
Cc1nnc2n1N=CC=C(C(C)(C)C)S2	5%	2%	-26	3%	-3%
O=C(COc1ccccc1Br)Nc1ccc2c(c1)OCCCO2	0%	-19%	-8	-2%	-28%
NC(COCc1ccccc1)c1csc(NC(=O)Nc2cccc(C(F)(F)F)c2)n1 (stereo unspecified)	?	21µM*	-55*	?	?
CCC(C(=O)Nc1cc(C)nn1-c1nc(C)cc(C)n1)c1ccccc1 (stereo unspecified)	-28%	26µM*	-11	0%	18µM*
